Data reported in PubChem BioAssay (NCATS).
Results filed as inconclusive are left out. Activity calls are given as the source filed them. The call rests on the fitted dose curve.

Biological target: Cytochrome P450 1A2 (Homo sapiens) (UniProt P05177)
Assay: p450-cyp1a2 (AID 410);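 on activity change, negative = inhibition: -100% = full effect of reference inhibitor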
Conditions: recombinant CYP1A2, luciferin-ME demethylation, luminescence; series mostly up to 57 µM; activity change, negative = inhibition: at the top concentration
In short: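 Read-out is luminescence from luciferin produced by CYP1A2 demethylation of Luciferin-ME (100uM, at Km). Detection reagent stopped the 60 min NADPH-dependent reaction; signals were normalized to 57 uM furafylline.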
Potency means the concentration at half of the fitted maximal effect.

Chain of Cytochrome P450 1A2 (Homo sapiens) (P05177 whole entry, looked up): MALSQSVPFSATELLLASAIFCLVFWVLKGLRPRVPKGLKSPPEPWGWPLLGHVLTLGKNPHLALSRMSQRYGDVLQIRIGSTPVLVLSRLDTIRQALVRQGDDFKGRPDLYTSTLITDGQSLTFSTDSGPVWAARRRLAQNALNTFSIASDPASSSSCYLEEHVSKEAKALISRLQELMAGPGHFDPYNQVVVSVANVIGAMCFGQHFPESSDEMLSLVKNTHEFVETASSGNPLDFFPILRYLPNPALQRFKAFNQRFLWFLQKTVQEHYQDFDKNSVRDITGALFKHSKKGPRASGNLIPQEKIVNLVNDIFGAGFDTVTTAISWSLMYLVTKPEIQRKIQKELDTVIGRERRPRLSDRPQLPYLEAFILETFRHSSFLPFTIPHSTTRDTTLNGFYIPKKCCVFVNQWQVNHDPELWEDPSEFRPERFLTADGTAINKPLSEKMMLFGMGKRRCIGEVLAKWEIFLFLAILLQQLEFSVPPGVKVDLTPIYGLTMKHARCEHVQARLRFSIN

Row | SMILES | Potency | activity change, negative = inhibition
1 | COc1ccc2nc3c(c([Si](C)(C)C(C)(C)C)c2c1)Cn1c-3cccc1=O | 0.794 µM (active) | 
2 | CC(C)(C)C(=O)NC(c1ccc(Cl)cc1)[C@]1(C)C[C@H]1C1CCCCC1 (stereo not given in full) |  | -8.5% (inactive)
3 | S=C(Nc1ccccc1)Nc1ccccc1C#Cc1ccccc1 | 0.501 µM (active) | 
4 | CCCC[C@@H]1C[C@H]1C(NC(=O)c1ccccc1)c1ccc(Cl)cc1 (stereo not given in full) | 1 µM (active) | 
5 | CCCC[C@@H]1C[C@H]1C(NC(=O)c1cccs1)c1ccccc1C(F)(F)F (stereo not given in full) | 6.31 µM (active) | 
6 | CCCC[C@@H]1C[C@H]1C(NC(=O)c1ccco1)c1ccc(-c2ccccc2)cc1 (stereo not given in full) | 5.01 µM (active) | 
7 | COC(=O)[C@@]1(Cc2ccc(OC)cc2)[C@@H]2C(=CC(=O)[C@H]2CC(=O)C(=O)N2CCCC2)CN1C(=O)c1ccccc1 |  | -15.6% (inactive)
8 | CCCC[C@H]1C[C@@H]1[C@@H]1N(P(=O)(c2ccccc2)c2ccccc2)[C@](CO)(c2ccccc2)CC12CC2 |  | -20.5% (inactive)
9 | C[C@@]1(C(NC(=O)c2cccs2)c2ccc(-c3ccccc3)cc2)C[C@H]1C1CCCCC1 (stereo not given in full) |  | -11% (inactive)
10 | CCCCc1c2ccccc2nc2[nH]c3ccccc3c12 | 0.2 µM (active) | 
11 | CC(C)c1cccc2nc3c(c(C(C)(C)C)c12)Cn1c-3cccc1=O | 12.6 µM (active) | 
12 | CC(C)c1cccc2cc3c(nc12)-c1cccc(=O)n1C3 | 0.501 µM (active) | 
13 | c1ccc(-c2c3ccccc3nc3[nH]c4ccccc4c23)cc1 | 0.501 µM (active) | 
14 | CNC(=O)[C@H](C)[C@@H]1C[C@@]1(C)[C@@H](NC(=O)OCc1ccccc1)c1ccccc1 | 20 µM (active) | 
15 | CCC/C=C(\CCC)C(NC(=O)c1ccccc1)c1ccccc1 (stereo not given) | 10 µM (active) | 
16 | COc1cc2nc3c(c([Si](C)(C)C(C)(C)C)c2cc1OC)Cn1c-3cccc1=O | 5.01 µM (active) | 
17 | CCCC[C@@H]1C[C@H]1C(NC(=O)c1ccc(C(F)(F)F)cc1)c1ccc(C(=O)OC)cc1 (stereo not given in full) | 15.8 µM (active) | 
18 | O=C(NCc1cc(F)cc2c1OCCO2)[C@H]1C[C@@H]1[C@H](NP(=O)(c1ccccc1)c1ccccc1)c1ccccc1 | 15.8 µM (active) | 
19 | CCC/C=C(\CCC)C(NS(=O)(=O)CC12CCC(CC1=O)C2(C)C)c1ccc(C(=O)OC)cc1 (stereo not given) |  | -13.8% (inactive)
20 | COC(=O)c1ccc(C23CC2(C(NP(=O)(c2ccccc2)c2ccccc2)c2ccccc2)C3)cc1 (stereo not given) | 15.8 µM (active) | 

Row | SMILES | Potency | activity change, negative = inhibition
21 | COC(=O)[C@@]1(Cc2ccc(F)cc2)[C@H]2c3cc(C(=O)N(C)C)n(Cc4ccc(C)c(F)c4F)c3C[C@H]2CN1C(=O)c1ccccc1 |  | -11.3% (inactive)
22 | COC(=O)[C@@]1(Cc2ccccc2)[C@H]2c3cc(C(=O)N4CCCC4)n(Cc4nc5ccccc5[nH]4)c3C[C@H]2CN1C(=O)c1ccccc1 | 12.6 µM (active) | 
23 | CCCC[C@@H]1C[C@H]1C(NC(=O)Cc1ccccc1)c1ccc(-c2ccccc2)cc1 (stereo not given in full) |  | -13% (inactive)
24 | CCCC[C@@H]1C[C@H]1C(NC(=O)c1ccccc1)c1ccccc1C(F)(F)F (stereo not given in full) | 10 µM (active) | 
25 | C#CCCCC(=O)Nc1ccccc1 | 20 µM (active) | 
26 | CCCC[C@@H]1C[C@H]1C(NC(=O)Cc1ccccc1)c1ccc(Cl)cc1 (stereo not given in full) | 2.51 µM (active) | 
27 | CCC/C=C(\CCC)C(NS(=O)(=O)c1cccc2cccnc12)c1ccc(C(=O)OC)cc1 (stereo not given) | 6.31 µM (active) | 
28 | COC(=O)[C@@]1(Cc2ccc(OC)cc2)[C@@H]2[C@@H](CC(=O)[C@H]2CC(=O)C(=O)N2CCCC2)CN1C(=O)c1ccccc1 |  | -20.3% (inactive)
29 | CCC/C=C(\CCC)C(NP(=O)(c1ccccc1)c1ccccc1)c1ccc(-c2ccccc2)cc1 (stereo not given) | 2.51 µM (active) | 
30 | CC(C)(C)[Si](C)(C)c1c2c(nc3ccc(OCc4ccccc4)cc13)-c1cccc(=O)n1C2 | 5.01 µM (active) | 
31 | COC(=O)[C@@]1(Cc2ccc(F)cc2)[C@H]2c3cc(C(=O)N(C)C)n(Cc4ccc(C)o4)c3C[C@H]2CN1C(=O)c1ccccc1 |  | -12.5% (inactive)
32 | COC(=O)[C@@]1(Cc2ccc(OC)cc2)[C@@H]2C(=CC(=O)[C@H]2CC(=O)C(=O)N(C)C)CN1C(=O)c1ccccc1 |  | 1.4% (inactive)
33 | CCCC[C@@H]1C[C@H]1C(NC(=O)c1ccccc1)c1ccc(-c2ccccc2)cc1 (stereo not given in full) | 0.501 µM (active) | 
34 | CCC/C=C(\CCC)C(NP(=O)(c1ccccc1)c1ccccc1)c1ccc(C(F)(F)F)cc1 (stereo not given) |  | -7.2% (inactive)
35 | COc1ccc(COC2OC[C@]3(C)[C@H]4C5=C(CN3C(=O)OC(C)(C)C)[C@H](C)C(CO)C(CO)C5CC[C@@H]24)cc1 (stereo not given in full) |  | -11.3% (inactive)
36 | COC(=O)[C@@]1(Cc2ccccc2)[C@H]2c3cc(C(=O)N4CCCC4)n(C)c3C[C@H]2CN1C(=O)c1ccccc1 | 25.1 µM (active) | 
37 | CC(C)c1cccc2nc3c(c([Si](C)(C)C(C)(C)C)c12)Cn1c-3cccc1=O | 25.1 µM (active) | 
38 | C#CCOC(=O)NC(/C=C/CCCC)c1ccccc1 (stereo not given) | 15.8 µM (active) | 
39 | COC(=O)c1ccc(C(NC(=O)c2ccco2)[C@]2(C)C[C@H]2C2CCCCC2)cc1 (stereo not given in full) |  | -13.3% (inactive)
40 | CCC/C=C(\CCC)C(NC(=O)c1cccs1)c1ccc(C(F)(F)F)cc1 (stereo not given) | 3.16 µM (active) | 
